ClpP mod = qHTS Assay for Activators of ClpP; Potency, µM (series often up to 57.5 µM); ATP-dependent Clp protease proteolytic subunit (Bacillus subtilis (strain 168)), P80244; 340,000 compounds, 1.9% hits; purified B. subtilis ClpP, FRET peptide cleavage, 20 min; active means well fitted falling curve with a large enough effect; inconclusive means small, poorly fitted or top-dose-only effect; inactive means no such curve, though single readings can be large or run the other way; further: the source files actives as falling curves though it sought activators and does not explain the sign; nearly all actives have a fitted effect of over 65% in size
Target sequence (P80244 whole entry, looked up): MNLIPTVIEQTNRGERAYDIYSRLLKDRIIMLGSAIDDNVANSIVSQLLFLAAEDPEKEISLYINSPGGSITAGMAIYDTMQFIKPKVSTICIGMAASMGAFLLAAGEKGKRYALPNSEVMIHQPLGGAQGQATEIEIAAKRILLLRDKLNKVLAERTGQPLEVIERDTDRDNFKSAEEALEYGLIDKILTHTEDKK
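FRET quenching reversal measured ClpP activation: 10 microg/mL B. subtilis ClpP at pH 8 with the FRET-FV decapeptide, read at 430 nm after 320 nm excitation. The 20-min minus 0-min signal was scaled between DMSO/no-enzyme wells and ADEP (5.8 microM final).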
Nrf2 ARE act = qHTS of Nrf2 Activators | Potency, µM (top dose mostly 46.1 µM), hits mostly activators | AREc32 ARE-luciferase reporter (MCF7-derived line), luminescence, 24 h | AID 624171, 2012 | 410,000 compounds, 0.31% hits; further: nearly all actives have a fitted effect of over 65% in size
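Cells of the AREc32 ARE-luciferase line are plated in OPTI-MEM containing 5% FBS and left overnight at 37 deg C. Compounds are pinned in, incubation continues 24 hr, and firefly luciferase signal is then measured.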
A549 tox = Nrf2 qHTS screen for inhibitors: counterscreen for cytotoxicity; A549 ARE-Fluc cells, CellTiter-Fluor viability, 18-24 h; Potency, µM (titrated, usually from 46 µM), actives largely listed as inhibitors; 390,000 compounds, 0.16% hits
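A549 ARE-Fluc cells in 5% FBS OPTI-MEM, 5000 cells/well, rested 2 h then exposed to compounds in concentration-response for 18-24 h at 37 °C. Viability by CellTiter-Fluor fluorescence (Ex 405/Em 525) after 30 min; luciferase luminescence (BugLite, 15 min, RT) read afterwards.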
p53 reactivator = qHTS assay for re-activators of p53 using a Luc reporter; H1299 p53-A138V BP100-luciferase reporter, luminescence, 24 h; Potency, µM (top dose mostly 92.2 µM), actives largely listed as activators; 320,000 compounds, 0.063% hits; AID 504706, 2011; further: nearly all actives have a fitted effect of over 45% in size
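H1299 (p53-null), stable ts p53-A138V + BP100-Luc; 1000 cells/well, Opti-MEM/10% FBS; cpd 4 pt, 1:5; 24 h, 37 deg C, 5% CO2; detection reagent 10 min RT; luminescence.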
miR-21 reporter = qHTS Assay for Modulators of miRNAs and/orActivators of miR-21; HeLa miR-21 FLuc reporter, luciferase, 48 h; Potency, µM (series often up to 38.3 µM), hits mostly activators; 340,000 tested, under 10 active;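 further: miR-21 action dims this reporter so a rising signal means less miR-21 action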
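Luminescence from a firefly luciferase reporter carrying a miR-21 binding site downstream, stably expressed under a CMV promoter in HeLa cells that make miR-21 endogenously, reports miRNA modulation after 48 h compound exposure up to approximately 40uM final.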
Nrf2 inh = Nrf2 qHTS screen for inhibitors. A549 ARE-Fluc reporter, luciferase luminescence, 18-24 h. Potency, µM (series often up to 46 µM), actives largely listed as inhibitors. 360,000 compounds, 2.1% hits. AID 504444, 2011; further: nearly all actives have a fitted effect of over 60% in size
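Nrf2 function is reported as luminescence of an ARE-controlled luciferase in A549 cells. Compounds were tested at several concentrations, and a CellTiter-Fluor read on the same wells flagged cytotoxicity.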
Hits are given with their value; - = inactive; ? = inconclusive; . = not tested or not shown; [ ] = remark or other dose. Sampled rows, rich in hits. Any-hit rate of the full collection: about 3.7%. Unless noted, the call rests on the fitted dose curve; in most records, active means well fitted curve in the direction sought with a large enough effect; inconclusive means small, poorly fitted or top-dose-only effect, or another doubt; inactive means no such curve, though single readings can be large; an effect the other way counts as inactive or inconclusive.

SMILES	ClpP mod	Nrf2 ARE act	A549 tox	p53 reactivator	miR-21 reporter	Nrf2 inh
CCC(=O)C1=C(c2ccc(Cl)cc2)N(C(=O)CC)n2c(C)nnc2S1	-	-	-	.	?	.
Cc1cc(C(=O)NCc2ccc(F)cc2)c2ccccc2n1	.	-	-	-	-	-
O=C(COc1ccccc1)N/N=C/c1ccc([N+](=O)[O-])o1	-	-	?	?	?	13µM
COC(=O)C1=C(C)N(Cc2ccccc2)C(=S)N[C@H]1c1cccc(C(F)(F)F)c1	-	-	-	-	-	18µM
CCOc1ccc(N(C)S(=O)(=O)c2ccc(C)c(C(=O)NCc3cccs3)c2)cc1	-	-	-	-	.	16µM
C=CCn1c(=NC(=O)c2ccco2)sc2cc(C(=O)OCC)ccc21	22.4µM	-	-	?	-	-
COc1ccc(NC(=O)N2c3ccccc3C(C)=CC2(C)C)cc1	.	-	-	-	-	-
Cc1cc(C)n(-c2nc(NCCCO)c3c4c(sc3n2)CCCC4)n1	18µM	-	-	?	-	.
Cc1ccccc1CN1Cc2cccc3c2[C@H](C=CC3)CC1=O	-	.	.	.	.	.
COc1ccccc1N1CCN(C(=O)C(=O)c2c(C)n(C)c3ccccc23)CC1	-	-	-	-	-	-
CCCCN(CC)C(=O)Cn1cc2c(n1)-c1c(oc(C(=O)N3CCCC3)c1C)CC2	-	-	-	.	-	?
COc1cccc(-c2ccc(C#N)c(OC(=O)c3c(Cl)cccc3Cl)n2)c1	16µM	-	-	-	-	?
CC(C)(C)OC(=O)NCCCCCNC(=O)c1[nH]cnc1C(=O)NC1CCN(C(=O)OC(C)(C)C)CC1	-	-	-	-	.	21µM
Cc1cc2c(s1)c1cnn(Cc3cccc(F)c3F)c(=O)c1n2C	.	.	-	.	.	-
CCOC(=O)c1c(C)[nH]c(C(=O)OCC(=O)Nc2sccc2C(N)=O)c1C	-	-	?	-	.	8.2µM
O=C(c1ccc2c(=O)n(Cc3ccco3)c(=S)[nH]c2c1)N1CCN(Cc2ccc3c(c2)OCO3)CC1	-	.	?	.	.	16µM
O=C(CNc1ccc2ccccc2c1)N/N=C/c1ccc([N+](=O)[O-])o1	.	-	-	-	-	-
COc1ccc(-c2c[n+]3c4n2CCCCC4=C(c2ccc(Br)cc2)C3)cc1	22µM	-	-	-	?	?
Cc1cccc(C(=O)Nc2scc(-c3ccc(Br)cc3)c2C(=O)O)c1	-	-	-	.	.	12µM
O=C(c1cccs1)N1CCN(c2ccc(Cl)cc2)CC1	.	-[9.22 µM]	-	.	-	-
COc1cccc(CC(=O)Nc2nc(-c3cc(OC)ccc3OC)cs2)c1	.	-	-	-	-	-
COc1ccc(-c2nc(CS(=O)CC(=O)NC3CCCc4ccccc43)c(C)o2)cc1OC (stereo not given)	-	-	-	-	-	-
Cc1ccc(NNC(=O)C(O)(c2cccc(C(F)(F)F)c2)c2cccc(C(F)(F)F)c2)cc1	-	-	?	-	-	23µM
CCN(CC)c1ccc(C2C(C(=O)OCCOC)=C(C)NC3=C2C(=O)CC(C)(C)C3)cc1 (stereo not given)	28.2µM	-	-	-	-	.
CC(C)CN1CC(C)C(=O)NC1=S (stereo not given)	28µM	-	-	.	.	-
SMILES	ClpP mod	Nrf2 ARE act	A549 tox	p53 reactivator	miR-21 reporter	Nrf2 inh
O=C(NNC(=O)c1ccccc1Cl)c1ccccc1Cl	.	-	-	-	-	-
Cc1nc(NCc2ccccn2)c2ccccc2n1	-	-	-	-	-	6.5µM
Cc1cc(C)cc(Cn2cc(CN3CC(N4CCN(C)CC4)CS3(=O)=O)nn2)c1 (stereo not given)	-	-	.	.	.	.
CCOC(=O)c1cnn(-c2nc3c(C)cccc3s2)c1C(F)(F)F	28µM	-	-	-	-	?
Cc1ccc(N=C(NOCc2ccc(Cl)cc2Cl)c2nonc2N)c(C)c1	-	-	-	-	-	23µM
CN(C)CCCNC(=O)C[C@H]1C[C@H](C(=O)N2CCOCC2)[C@@]2(CCC3CCCC3)c3[nH]c4cc(CCC(=O)N(C)C)ccc4c3CCN2C1=O	-	-	-	-	.	-
C(=N/n1c2ccccc2c2ccccc21)/c1ccco1	-	3.2µM	-	-	-	.
CCc1nnc(NC(=O)CSc2nc3c([nH]c4ccccc43)c(=O)n2-c2ccc(F)cc2)s1	-	-	-	.	-	.
CCOC(=O)C1=C(CN(C)Cc2ccccc2)NC(=O)NC1c1ccc(OC(C)C)cc1 (stereo not given)	-	-	-	.	-	26µM
CC(C(=O)NCc1ccccc1)N1C(=O)C2CC=C(Cl)CC2C1=O (stereo not given)	28µM	-	-	-	-	.
COc1cccc(OC)c1Nc1nc(C)nc2c1nnn2Cc1ccccc1Cl	.	-	-	-	-	-
COc1ccc(C(CCN2CCOCC2)c2c(OC)cc(OC)c3ccc(=O)oc23)cc1 (stereo not given)	-	-	15µM	-	.	-
CCCc1c(-c2ccc(Cl)cc2)ncn1Cc1cccc(-c2ccccc2)c1	-	.	.	.	.	.
Cc1ccc2nc(-c3cccc(Br)c3)cc(C(=O)NCC3CCCO3)c2c1 (stereo not given)	14µM	-	-	-	-	?
Cc1cc(N2CCN(c3cccc(C(F)(F)F)c3)CC2)n2nc(-c3ccccc3C)nc2n1	-	-	-	.	-	-
C[C@@H](NC(=O)c1nc[nH]c1C(=O)N[C@@H](CCCCNC(=O)OC(C)(C)C)C(=O)OC(C)(C)C)c1ccccc1	-	-	?	-	?	16µM
O=C(NNc1nc(-c2ccccc2)cs1)c1ccc(F)cc1	-	-	-	?	-	-
CCn1c(=O)n(CC)c2cc(N3CCCC3)c(NC(=O)c3cc(Br)ccc3OC)cc21	-	-	-	-	-	-
N#Cc1cccc(NC(=O)C2CCN(S(=O)(=O)c3ccc4[nH]c(=O)ccc4c3)CC2)c1	-	-	-	.	-	.
COc1ccccc1NC(=O)C1=C(C)N(c2ccccc2)C(=S)NC1c1cccc(C(F)(F)F)c1 (stereo not given)	-	-	-	-	-	15µM
COc1cc(F)c(S(=O)(=O)N2CCN(S(=O)(=O)c3ccc4c(c3)OCCO4)CC2)c(F)c1	.	.	-	.	.	-
O=C(NC(c1ccc(Cl)cc1)c1c(O)ccc2ccccc12)c1ccccc1 (stereo not given)	-	-	?	-	?	12µM
Cc1cc(C)c2c(-n3cccc3)c(C(=O)NCCCN3CCCCC3)sc2n1	-	-	-	.	-	-
Cc1ccc(C)c(N2CCN(C(=O)C3CCC(CNS(=O)(=O)c4ccc(Br)s4)CC3)CC2)c1 (stereo not given)	-	-	-	.	-	?
COc1ccc(-c2ccc3c(c2)C2CC3CCN2C(=O)C2CCCCC2)cc1 (stereo not given)	-	-	-	.	.	-
COc1cccc(C2c3c(ncn(-c4cccc(Cl)c4)c3=N)Oc3ccc4ccccc4c32)c1 (stereo not given)	.	.	-	.	.	-
